# Reference: ChEMBL document CHEMBL1201862, “PubChem BioAssay data set” (2004)
# The whole screen tested about 350,000 compounds, of which about 700 (0.2%) were called active. The calls are words filed in the database; no cut-off is given here. Shown is part of a subset that was picked to be rich in actives.
# Target: RecQ-like DNA helicase BLM (Homo sapiens) (UniProt P54132)
# Assay: qHTS Assay for Inhibitors of Bloom's syndrome helicase (BLM).
# Assay type: functional
# Chain of RecQ-like DNA helicase BLM (Homo sapiens) (P54132 whole entry): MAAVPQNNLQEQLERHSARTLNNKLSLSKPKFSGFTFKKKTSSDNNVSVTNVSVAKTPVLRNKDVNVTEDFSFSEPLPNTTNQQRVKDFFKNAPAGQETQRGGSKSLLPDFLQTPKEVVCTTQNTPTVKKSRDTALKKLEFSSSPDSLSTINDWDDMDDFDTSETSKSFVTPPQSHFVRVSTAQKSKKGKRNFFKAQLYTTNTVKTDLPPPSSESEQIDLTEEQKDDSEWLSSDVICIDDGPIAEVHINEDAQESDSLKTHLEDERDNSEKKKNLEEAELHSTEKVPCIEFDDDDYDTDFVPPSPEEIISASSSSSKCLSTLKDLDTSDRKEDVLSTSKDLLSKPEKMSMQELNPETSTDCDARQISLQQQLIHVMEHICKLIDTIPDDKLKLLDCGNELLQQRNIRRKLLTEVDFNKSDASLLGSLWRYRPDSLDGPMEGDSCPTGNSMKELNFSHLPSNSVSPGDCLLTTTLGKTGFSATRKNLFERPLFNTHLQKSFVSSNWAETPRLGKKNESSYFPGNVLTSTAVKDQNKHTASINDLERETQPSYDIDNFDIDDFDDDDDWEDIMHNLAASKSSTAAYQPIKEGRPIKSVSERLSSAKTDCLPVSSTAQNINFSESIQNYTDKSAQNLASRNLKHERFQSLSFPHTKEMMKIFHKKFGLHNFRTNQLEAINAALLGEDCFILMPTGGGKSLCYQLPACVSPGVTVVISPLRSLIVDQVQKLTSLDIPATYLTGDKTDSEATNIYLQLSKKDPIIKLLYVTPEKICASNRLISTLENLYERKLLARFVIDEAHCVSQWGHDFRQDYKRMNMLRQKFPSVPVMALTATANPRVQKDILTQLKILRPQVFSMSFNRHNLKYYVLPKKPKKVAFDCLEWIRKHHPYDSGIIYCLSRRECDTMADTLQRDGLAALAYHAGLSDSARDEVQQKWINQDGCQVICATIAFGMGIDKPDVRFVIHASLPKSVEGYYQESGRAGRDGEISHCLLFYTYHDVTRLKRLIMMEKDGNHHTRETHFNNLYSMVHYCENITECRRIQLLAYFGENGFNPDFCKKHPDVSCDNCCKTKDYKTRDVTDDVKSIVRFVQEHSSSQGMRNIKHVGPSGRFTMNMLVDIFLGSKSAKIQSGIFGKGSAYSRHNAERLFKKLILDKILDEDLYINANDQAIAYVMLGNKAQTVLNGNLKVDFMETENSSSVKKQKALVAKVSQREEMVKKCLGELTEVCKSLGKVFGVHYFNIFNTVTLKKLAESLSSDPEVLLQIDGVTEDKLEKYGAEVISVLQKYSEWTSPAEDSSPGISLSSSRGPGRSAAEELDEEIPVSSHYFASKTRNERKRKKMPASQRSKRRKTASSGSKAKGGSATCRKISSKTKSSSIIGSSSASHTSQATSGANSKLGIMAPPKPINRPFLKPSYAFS
row,Compound,Potency
1,N[C@H](Cc1ccc(O)c(O)c1)C(=O)O,28.2 µM (active)
